The results in this text go back to PubChem BioAssay (EPA / NIEHS).

Records with an inconclusive call do not appear. Calls of active or inactive are those of the source. Rule for the calls: active = hit-call score of the fitted dose curve at least 0.9, where 1 is the maximum; inconclusive = response in the unintended direction; inactive = score below 0.9.

A word on the AC50: it is the concentration at which the activity in the assay is half-maximal.

The target of the experiment is Luciferin 4-monooxygenase (Photinus pyralis) (UniProt P08659). Put plainly: CCTE_Simmons_QuantiLum_inhib_2: CCTE's Firefly Luciferase Inhibition Assay, Simmons Lab (AID 2283767).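 For AC50: potency for inhibitors that lower luciferase luminescence relative to DMSO.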 How it is done: CCTE_Simmons_QuantiLum_inhib_2 is a biochemical, single-readout assay that uses purified luciferase enzyme in a cell-free assay.Measurements were taken 0.5 hour after chemical dosing in a 384-well plate.CCTE_Simmons_QuantiLum_inhib_2 is the assay component measured from the CCTE_Simmons_QuantiLum_inhib_2 assay. It is designed to make measurements of enzyme activity, a form of enzyme reporter, as detected with bioluminescence signals by Luciferase-coupled Quantilum levels technology. This is a secondary assay to CCTE_Simmons_AUR_TPO to evaluate nonspecific enzyme inhibition.Data from the assay component CCTE_Simmons_QuantiLum_inhib_2 was analyzed at the endpoint, CCTE_Simmons_QuantiLum_inhib_2, in the positive analysis fitting direction relative to DMSO as the negative control and baseline of activity. Using a type of enzyme reporter, measures of enzyme activity for loss-of-signal activity can be used to understand inhibition of firefly luciferase. This is an assay endpoint to indicate nonspecific protein inhibition for comparison to aeid 1508 for thyroperoxidase inhibition. To generalize the intended target to other relatable targets, this assay endpoint is annotated to the oxidoreductase intended target family, where the subfamily is monooxygenase.
Sequence of Luciferin 4-monooxygenase (Photinus pyralis) (P08659 whole entry, looked up): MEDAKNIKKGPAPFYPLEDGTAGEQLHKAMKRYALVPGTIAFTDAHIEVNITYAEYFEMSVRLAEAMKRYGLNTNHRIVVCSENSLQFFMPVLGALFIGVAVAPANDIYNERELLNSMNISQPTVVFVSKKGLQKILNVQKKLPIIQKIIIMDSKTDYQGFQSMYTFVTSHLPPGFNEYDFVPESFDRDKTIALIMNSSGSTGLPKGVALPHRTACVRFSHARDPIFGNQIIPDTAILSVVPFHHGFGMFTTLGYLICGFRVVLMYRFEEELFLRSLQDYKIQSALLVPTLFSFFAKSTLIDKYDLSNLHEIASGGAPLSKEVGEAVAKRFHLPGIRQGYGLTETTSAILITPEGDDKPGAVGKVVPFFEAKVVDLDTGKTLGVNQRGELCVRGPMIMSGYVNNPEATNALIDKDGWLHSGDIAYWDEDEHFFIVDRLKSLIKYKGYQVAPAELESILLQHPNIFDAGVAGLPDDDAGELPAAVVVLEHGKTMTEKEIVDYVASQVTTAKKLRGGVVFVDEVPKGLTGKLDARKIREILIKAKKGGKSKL
Quanti-Lum recombinant luciferase (Promega; Madison, Wisconsin) was diluted to 76.9 ng/ml with 200mM potassium phosphate buffer supplemented with 1 mg/ml bovine serum albumin and 65ul (5ng recombinant luciferase) per well was dispensed into opaque, white 384-well plates (Greiner, BioExpress) using an automated liquid handler (BioTek MicroFlo) with a plastic 5 ul tubing cassette. Test compounds were administered using the HDRT as described earlier to achieve a 0.5% final DMSO concentration. Microplates were incubated at 37C in the dark for 30min to mimic the AUR-TPO assay conditions. Luciferase detection reagent (25 ul per well; 9.2 mM dithiothreitol, 75uM Coenzyme A, 147uM dATP, 150uM D-luciferin, 8.9 mM Tricine, 297uM (MgCO3)4.Mg(OH)2.5H20, 742uM MgSO4, 27.8uM EDTA, pH 7.8, final assay concentrations) was then added using a BMG Clariostar plate reader equipped with syringe injectors (BMG LabTech; GmbH). Plates were read using a kinetic luminescence protocol (top read) whereby each well was individually injected with luciferase detection reagent immediately prior to measurement. Three biological replicates of technical singles were run for every chemical concentration tested. A titrated range of LUCINH2 served as a positive control on each plate of the luciferase inhibition screening assay. Test chemicals were administered as a titrated series of 8 concentrations from 5 nM up to 87.5 uM [final] for 30 minutes prior to single endpoint detection. Dimethylsulfoxide [DMSO] was used as the vehicle control. Luciferase Inhibitor I [2-(5-(2-Methoxyphenyl)-1,2,4-oxadiazol-3-yl)pyridine] was used as the positive control and was administered as a titrated series of 8 concentrations from 1 nM up to 100 uM [final].
As for `O=[N+]([O-])c1ccc2[nH]c(=S)[nH]c2c1`, the call was inactive.

In the case of `CSc1nc2ccccc2s1`, the concentration at half-maximal activity (AC50) is 35.1 µM (active).

For the molecule `COc1c[nH]ccc1=O`, the result was inactive.

`O=c1[nH]c2ccccc2s1`: the outcome was inactive.

Take `O=C1CC(c2ccc(O)cc2)Oc2cc(O)cc(O)c21` (configuration not stated): the result was inactive.

For the molecule `CCCCOC(=O)c1ccccc1O`, the call was inactive.

Regarding `C=CC1CNC(=S)O1` (configuration not stated), the molecule was called inactive.

With `OC(c1ccccc1)c1ccccc1`, the result was inactive.

Regarding `Cn1c(=S)[nH]c2ccccc21`, the molecule was classed as inactive.

For the molecule `S=c1[nH]c2cc(Cl)ccc2s1`, the molecule was called inactive.

`CN(C)C(=S)N(C)C`: the concentration at half-maximal activity (AC50) was 79.5 µM (active).

For `O=C(c1ccccc1)c1ccc(O)cc1`, the outcome was inactive.

As to `O=C(NO)c1ccccc1O`, the molecule was called inactive.

Regarding `Oc1cccnc1`, the outcome was inactive.

Take `CCOC(=O)c1cccc(O)c1`: the outcome was inactive.

With `O=c1cccc(O)[nH]1`, the outcome was inactive.

Turning to `OCc1ncccc1O`, the molecule was called inactive.
